Each structure is given as a SMILES string. About 79,000 compounds went through this panel and 15% of them were active in at least one assay; those are over-represented in the sample as a whole. A number with no mark means an inactive call. Active and inactive are the calls of the source. Cut-off read from the data, not from the text of the source: active = growth inhibition above about 70%; inactive = the rest.

Assay [1] is described as follows: NCI Yeast Anticancer Drug Screen. Data for the rad50 strain (AID 155).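 Note: 0% = growth of vehicle-only cultures of the same strain.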 Particulars: S. cerevisiae rad50 strain growth inhibition; at 50.0 µM; stronger effect = higher value. Put shortly: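 Yeast carrying a defined DNA repair defect were exposed to test compounds, and growth was compared with vehicle-treated controls to give percent inhibition.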
The nature of assay [2]: NCI Yeast Anticancer Drug Screen. Data for the mec2-1 strain (AID 157). Particulars: S. cerevisiae mec2-1 strain, at 50.0 µM, stronger effect = higher value. The method in brief:
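Using mec2-1 yeast: add compound, measure growth, express inhibition versus vehicle-treated cultures.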

The nature of assay [3]: NCI Yeast Anticancer Drug Screen. Data for the sgs1 mgt1 strain (AID 161).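 Note: 0% = growth of cultures given vehicle only.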 Particulars: S. cerevisiae sgs1 mgt1 strain, at 50.0 µM, stronger effect = higher value. The method in brief: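 Yeast cells carrying a defined DNA-repair defect were exposed to test compounds. Growth inhibition was measured relative to vehicle-treated controls.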
Assay [4] can be described thus: NCI Yeast Anticancer Drug Screen. Data for the cln2 rad14 strain (AID 165).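 Note: 0% = growth equal to vehicle treated cultures.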 The conditions noted are these: S. cerevisiae cln2 rad14 strain, at 50.0 µM, stronger effect = higher value. Put shortly:
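Yeast strain cln2 rad14, bearing defects in cell cycle control and DNA repair, serves as the test system; values reflect growth inhibition compared with vehicle.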

Assay [5] is described as follows: NCI Yeast Anticancer Drug Screen. Data for the bub3 strain (AID 167). Particulars: S. cerevisiae bub3 mutant strain, at 50.0 µM, stronger effect = higher value. Put shortly: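 Compounds were applied to a genetically altered yeast strain carrying a cell-cycle control defect. Growth inhibition was scored against vehicle-treated controls.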
Assay [6] can be described thus: NCI Yeast Anticancer Drug Screen. Data for the mlh1 rad18 strain (AID 175). Particulars: S. cerevisiae mlh1 rad18 strain growth inhibition; at 50.0 µM; stronger effect = higher value. Put shortly: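 Steps: expose repair-defective yeast to compound; measure growth; express inhibition against vehicle-treated controls.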

For `CCOCc1cnc(SC)nc1N`, the growth inhibition is -0.75% in assay [1]; 7.35% in assay [2]; -9.45% in assay [3]; -0.25% in assay [4]; -0.15% in assay [5]; -14.4% in assay [6].
In the case of `CN(C)c1ccc(/C=C(\C#N)C(=O)c2ccccc2)cc1Br`, the growth inhibition is 0.55% in assay [1]; -6.1% in assay [2]; 1.85% in assay [3]; 22.7% in assay [4]; -15.2% in assay [5]; 13.8% in assay [6].
In the case of `CCN(CC)C(=O)CC1(O)CCCCC1`, the growth inhibition in assay [1] was -9.7%; in assay [2] it was -11.2%; in assay [3] it was -3.15%; in assay [4], -9.65%; in assay [5] it was 2.3%; in assay [6] it was 4.2%.
For the compound `CC(CS(C)(=O)=O)S(=O)(=O)O` (stereo unspecified), the growth inhibition in assay [1] is -6.25%; in assay [2], -20.4%; in assay [3], -1.35%; in assay [4], -0.3%; in assay [5], -14.7%; in assay [6], -5.85%.
With `CCOC(=O)CN1CN(CCc2ccccc2)CC(C)(C)C1OCC` (stereo unspecified), the growth inhibition in assay [1] was 37.1%; in assay [2], 31.6%; in assay [3] it was 43.4%; in assay [4], 20.6%; in assay [5] it was 41.2%; in assay [6] it was 39.5%.
On to `O=C(O)c1c(Cl)ccc(F)c1Cl`, for which the growth inhibition in assay [1] was 9.45%; in assay [2] it was 1.2%; in assay [3] it was 4.5%; in assay [4], -11.9%; in assay [5], 11.3%; in assay [6] it was 8.35%.
Regarding `CC(=O)OCC1OC(n2cc(F)c(=O)[nH]c2=O)C(OC(C)=O)C1OC(C)=O` (stereo unspecified), the growth inhibition is 28.9% in assay [1]; 3.2% in assay [2]; -13.1% in assay [3]; 43.2% in assay [4]; -16.4% in assay [5]; -26.4% in assay [6].
Consider `COc1ccc(-c2nc(N3CCCC3)no2)cc1`, for which the growth inhibition was -0.85% in assay [1]; -4.65% in assay [2]; 32.1% in assay [3]; 3.85% in assay [4]; 31.1% in assay [5]; -20.9% in assay [6].
`OC1CCCNC1` (stereo unspecified): the growth inhibition in assay [1] was 16.9%; in assay [2], -4.5%; in assay [3], 21.1%; in assay [4], 18.1%; in assay [5] it was 14.5%; in assay [6] it was 30.2%.
`Nc1cccc2c1C(=O)c1cccc(N)c1C2=O`: the growth inhibition in assay [1] is 7.65%; in assay [2] it was 16.4%; in assay [3] it was 8.4%; in assay [4], -7.35%; in assay [5] it was 8.2%; in assay [6], 21.9%.
With `COc1ccc(N)c(C(O)CCNC(C)=O)c1` (stereo unspecified), the growth inhibition was -20.1% in assay [1]; -23.2% in assay [2]; -25.9% in assay [3]; -7.5% in assay [4]; -43.5% in assay [5]; -38.8% in assay [6].
As to `C[CH2][Sn]([CH2]C)([n]1c2ccccc2c2c(C)c3cnccc3c(C)c21)[n]1c2ccccc2c2c(C)c3cnccc3c(C)c21`, the growth inhibition in assay [1] was 72.2% (active); in assay [2], 14.7%; in assay [3], 25.5%; in assay [4], 44.5%; in assay [5] it was 25.6%; in assay [6], 71.3% (active).
With `C/C=C/C(=O)OC/C=C(\C)CCC=C(C)C`, the growth inhibition in assay [1] was -26.4%; in assay [2], -44.9%; in assay [3], -6.7%; in assay [4], -4.3%; in assay [5], -39.7%; in assay [6] it was -16.7%.
`COc1cc(Nc2cc(Cl)cc(Cl)c2)nc(N)n1`: the growth inhibition in assay [1] is 76.4% (active); in assay [2] it was 81% (active); in assay [3] it was 6.5%; in assay [4], 7.9%; in assay [5], 9.35%; in assay [6], 89.6% (active).
With `CCC1(C(=O)O)OC1(C)c1cccs1` (stereo unspecified), the growth inhibition in assay [1] was -40%; in assay [2] it was -8.95%; in assay [3], -3.35%; in assay [4], -27.1%; in assay [5], 10.5%; in assay [6], 2%.
Consider `NS(=O)(=O)c1ccc(N=Nc2c[nH]c(=O)c(O)c2)cc1`, for which the growth inhibition in assay [1] is 3.45%; in assay [2], 4.95%; in assay [3], -9.55%; in assay [4] it was -37.4%; in assay [5], -60.4%; in assay [6] it was 2.3%.
`CC(=O)/C(=C/n1c(=S)[nH]c2ccccc21)C(=O)Nc1ccc([N+](=O)[O-])cc1`: the growth inhibition in assay [1] was -17.5%; in assay [2], -2.75%; in assay [3], -13.9%; in assay [4], -8.9%; in assay [5], -14.1%; in assay [6], -13.2%.
For the compound `c1ccc(C2=C(c3ccccn3)N=c3ccccc3=c3ccccc3=N2)nc1`, the growth inhibition in assay [1] is 2.4%; in assay [2], 14.2%; in assay [3], -1.15%; in assay [4], -48.6%; in assay [5] it was 3.65%; in assay [6], -8.9%.
As to `NC(CO)CSCc1ccccc1` (stereo unspecified), the growth inhibition was 1.65% in assay [1]; 1.6% in assay [2]; 11.6% in assay [3]; -4.4% in assay [4]; 13.3% in assay [5]; -0.65% in assay [6].
Take `O=C(Nc1ccccc1)Oc1cccc(-c2ccc(-c3ccccc3)cc2)c1`: the growth inhibition was 29.4% in assay [1]; 6.5% in assay [2]; 33.7% in assay [3]; 18.9% in assay [4]; 49.5% in assay [5]; 18.2% in assay [6].
Regarding `COC1=CC(=O)[C@H]2[C@H](C)C(c3ccccc3)[C@@]2(C)C1=O` (stereo partly specified), the growth inhibition was -21.5% in assay [1]; -1.5% in assay [2]; -16.6% in assay [3]; 2.1% in assay [4]; -0.05% in assay [5]; -20.2% in assay [6].

The values above are taken from PubChem BioAssay (NCI).
